The text below walks through data of PubChem BioAssay.

The structures appear in SMILES notation. Active and inactive are the calls of the source.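 Rule for the calls, unless noted: active = inhibition above 20% together with a positive visual image hit; inconclusive = visual image hit but inhibition not above 20%; inactive = no visual image hit.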

A short description of test [1]: inhibitors of TNFa-induced NFkB p65 translocation, primary screen, imaging, HUVEC, MLSMR starter and 10KST1 sets (AID 438).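 For inhibition: signal is the nuclear over cytoplasmic p65 intensity ratio per well.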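 Note: compound added about 3h40 before a 20 min TNFalpha stimulation.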 To be noted: HUVEC TNFa-induced p65 nuclear translocation; cell count: measured here: nuclei count (cytotoxicity indicator), at 2.08 µM; inhibition: at 2 µM, stronger effect = higher value, 0% TNFa-plus-vehicle, 100% no-TNFa wells.
Test [2] in a line: inhibitors of mutant huntingtin aggregation, primary screen, imaging, exon1htt(103Q)mCFP cells, high-content imaging (AID 483;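 active = visual image review flags a hit and inhibition of aggregation exceeds 20%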;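 note: compound exposure lasted 3 days before fixation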;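 for nuclei count: percent of the per-plate median nuclei count of sample wells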). The following applies: exon1htt(103Q)mCFP cell line, aggregate imaging, at 2 µM; inhibition of aggregation: stronger effect = higher value; nuclei count: measured here: cell count, toxicity.
Test [3] in a line: inhibitors of E-selectin induction by TNFa, primary screen, imaging, HUVEC, immunofluorescence, MLSMR starter and 10KST1 sets (AID 487;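 active = visually confirmed hit in the image check and inhibition above 20%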;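 for inhibition: signal is fraction of cell area covered by stained E-selectin grains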;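 for nuclei count: 100% = median nuclei count of all wells on the same plate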). The following applies: HUVEC TNFalpha-induced E-selectin immunofluorescence imaging, at 2 µM; inhibition: stronger effect = higher value; nuclei count: measured here: cell number, toxicity.
For test [4], the target named is Voltage-gated potassium channel subunit beta-2 (Rattus norvegicus) (UniProt P62483). Kind of test: KvBeta enzyme negative modulators, primary screen, biochemical, NADPH fluorescence (AID 622;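 active = fluorescence slope higher than the sample average by over 3 SD, cut at about -0.22 in these data, passing the limit was not always enough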;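 note: slope of raw intensity against log time taken from 70 to 1610 s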). The following applies: recombinant KvBeta, 4-cyanobenzaldehyde reduction, at 10 µM, stronger effect = higher value.
Voltage-gated potassium channel subunit beta-2 (Rattus norvegicus), sequence (P62483 whole entry, looked up): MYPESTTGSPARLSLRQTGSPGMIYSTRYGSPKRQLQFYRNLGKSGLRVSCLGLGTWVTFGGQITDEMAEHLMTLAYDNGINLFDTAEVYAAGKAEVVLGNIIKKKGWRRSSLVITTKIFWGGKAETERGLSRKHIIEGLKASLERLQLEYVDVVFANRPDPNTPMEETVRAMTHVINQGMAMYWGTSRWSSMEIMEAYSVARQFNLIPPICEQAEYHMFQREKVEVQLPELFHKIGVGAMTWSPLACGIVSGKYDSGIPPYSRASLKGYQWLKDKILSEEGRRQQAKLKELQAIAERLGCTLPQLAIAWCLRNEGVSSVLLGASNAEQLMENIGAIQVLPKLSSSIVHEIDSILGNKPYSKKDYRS
For test [5] the target is unchanged. Put plainly: KvBeta positive modulators, primary screen, biochemical, NADPH fluorescence (AID 623;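 active = NADPH fluorescence slope more negative than the mean of all samples by about 3 SD, 99.7% confidence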;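 note: fluorescence intensity change per second fitted from 20 to 320 s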). The following applies: Recombinant KvBeta, NADPH fluorescence decrease slope, 10 min; at 10 µM; stronger effect = lower value.
The target in test [6] is Alpha-2C adrenergic receptor (Homo sapiens) (UniProt P18825). Put plainly: modulators of alpha2C/GIRK thallium flux, primary screen, cell-based, HEK293 alpha2C/GIRK1/2 (AID 624;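 active = fluorescence slope after compound addition differing from the mean of all screened samples at 99.7% confidence, in either direction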;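 note: slope of fluorescence ratio to pre-addition baseline per second over 15 to 24 s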). To be noted: thallium flux BTC fluorescence, at 10 µM, actives lie on both sides.
Alpha-2C adrenergic receptor (Homo sapiens), sequence (P18825 whole entry, looked up): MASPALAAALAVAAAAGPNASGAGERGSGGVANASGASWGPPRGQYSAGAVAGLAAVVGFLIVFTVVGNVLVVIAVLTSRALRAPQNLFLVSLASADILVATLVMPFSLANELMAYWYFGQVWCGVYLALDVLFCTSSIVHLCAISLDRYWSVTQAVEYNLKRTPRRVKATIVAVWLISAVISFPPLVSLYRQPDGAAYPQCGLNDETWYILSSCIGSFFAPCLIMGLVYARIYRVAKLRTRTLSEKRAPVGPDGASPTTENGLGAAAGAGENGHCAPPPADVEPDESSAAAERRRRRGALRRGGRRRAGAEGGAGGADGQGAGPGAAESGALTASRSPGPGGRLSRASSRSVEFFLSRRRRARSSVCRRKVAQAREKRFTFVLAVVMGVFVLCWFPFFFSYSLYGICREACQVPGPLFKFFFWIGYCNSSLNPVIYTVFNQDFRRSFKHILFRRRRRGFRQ
Test [7] is described as follows: inhibitors of Sendai virus-induced IRF3 signaling, primary screen, TLR/RLR signaling modifier project, cell-based, Sendai virus stimulus, luciferase, 10K MLSCN set (AID 602276;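 active = inhibition at or above 50% at 10 µM; inactive = inhibition below 50%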;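 note: firefly luciferase from ISG56 promoter only with Renilla not read in this screen; 0% = Sendai virus plus DMSO and 100% = medium plus DMSO without virus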). To be noted: HEK293 RL24 IRF3 luciferase reporter, at 10 µM, stronger effect = higher value. In general terms: A reporter such as luciferase makes a cellular process visible.
A short description of test [8]: inhibitors of poly I:C-induced TLR3 signaling, primary screen, cell-based, poly I:C stimulus, luciferase, 10K MLSCN set (AID 602277;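 active = inhibition of the reporter signal at or above 50%; inactive = inhibition below 50%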). To be noted: HEK293-TLR3 RL24 IRF3 luciferase reporter, at 10 µM, stronger effect = higher value.
Test [9] in a line: DUSP6 inhibitors restoring Erk phosphorylation by chemical complementation, primary imaging in DUSP6-transfected HeLa (AID 609;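 active = compounds giving at least 50% inhibition in the cell-based MKP-3 phosphatase rescue imaging test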;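 for inhibition: phospho-Erk level distribution per well compared with pooled transfected vehicle control wells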). To be noted: HeLa MKP-3 transfected, phospho-Erk imaging KS statistic, at 10 µM, cells stimulated with TPA for 15 min.
Test [10] addresses Dual specificity protein phosphatase 6 (Homo sapiens) (UniProt Q16828). The description is as above. The following applies: HeLa MKP-3 transfected, phospho-Erk imaging KS statistic; at 10 µM; stronger effect = higher value; cells stimulated with TPA for 15 min.
The target in test [11] is Muscarinic acetylcholine receptor M4 (Homo sapiens) (UniProt P08173). Kind of test: compounds altering M4/GIRK thallium flux, either direction, primary screen, M4 allosteric agonist project, cell-based, HEK293 M4/GIRK, BTC-AM (AID 625;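 active = fluorescence slope after compound addition differing from the mean of all tested samples at 99.7% confidence, mostly higher but some lower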;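 note: thallium influx through GIRK channels coupled to M4 in HEK293 cells with BTC-AM dye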). The following applies: at 10 µM, actives lie on both sides.
Muscarinic acetylcholine receptor M4 (Homo sapiens), sequence (P08173 whole entry, looked up): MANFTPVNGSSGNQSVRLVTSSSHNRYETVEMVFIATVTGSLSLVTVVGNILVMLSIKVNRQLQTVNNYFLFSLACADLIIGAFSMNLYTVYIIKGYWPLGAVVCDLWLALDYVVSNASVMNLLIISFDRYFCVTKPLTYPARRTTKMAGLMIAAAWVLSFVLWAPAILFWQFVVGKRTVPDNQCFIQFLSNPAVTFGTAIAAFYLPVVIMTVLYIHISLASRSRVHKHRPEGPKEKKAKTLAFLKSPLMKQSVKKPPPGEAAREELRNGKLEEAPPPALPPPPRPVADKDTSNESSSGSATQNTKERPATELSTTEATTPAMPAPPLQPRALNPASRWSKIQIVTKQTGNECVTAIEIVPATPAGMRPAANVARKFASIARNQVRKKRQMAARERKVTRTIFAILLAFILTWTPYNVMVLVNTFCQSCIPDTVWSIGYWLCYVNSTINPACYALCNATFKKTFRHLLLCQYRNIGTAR
Test [12] in a line: inhibitors of larval lipid processing in zebrafish, primary screen, whole organism, PED6 fluorescence, gall bladder and intestine (AID 686;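 active = a full or partial loss of lipid-probe fluorescence in the fish gall bladder, intestine or both, judged by eye; inactive = no fluorescence loss, or compound toxic to the fish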;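 note: larvae 5 to 7 days old with five fish per well; signal comes from phospholipase A2 cleavage of quenched PED6 carried via bile; overnight exposure to compound and PED6 before scoring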). The following applies: Zebrafish larvae PED6 lipid processing, fluorescence scoring; screened at 20 µM (by protocol).
Test [13] is described as follows: inhibitors of Chlamydomonas gravitaxis, primary screen, whole organism, Chlamydomonas reinhardtii, WT vs cilia-less mutant, absorbance, 96-well (AID 463189;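 active = inhibition at or above 50% relative to wild type and mutant plate controls; inactive = inhibition below 50%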;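 note: 0% = wild type cc124 cells in DMSO and 100% = ciliumless bld1 mutant cells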). The following applies: OD600 absorbance, 2 days, at 10 µM, stronger effect = higher value.
The mark [14] stands for this setting: measured here: cell density z-score.
The mark [15] stands for this setting: measured here: nuclear c-Myc green intensity z-score.
[16] abbreviates: measured here: nuclear pErk red intensity z-score, stronger effect = higher value.

As a reminder, the inhibition is the relative decrease from the control value, in per cent.

Dual specificity protein phosphatase 6 (Homo sapiens), sequence (Q16828 whole entry, looked up): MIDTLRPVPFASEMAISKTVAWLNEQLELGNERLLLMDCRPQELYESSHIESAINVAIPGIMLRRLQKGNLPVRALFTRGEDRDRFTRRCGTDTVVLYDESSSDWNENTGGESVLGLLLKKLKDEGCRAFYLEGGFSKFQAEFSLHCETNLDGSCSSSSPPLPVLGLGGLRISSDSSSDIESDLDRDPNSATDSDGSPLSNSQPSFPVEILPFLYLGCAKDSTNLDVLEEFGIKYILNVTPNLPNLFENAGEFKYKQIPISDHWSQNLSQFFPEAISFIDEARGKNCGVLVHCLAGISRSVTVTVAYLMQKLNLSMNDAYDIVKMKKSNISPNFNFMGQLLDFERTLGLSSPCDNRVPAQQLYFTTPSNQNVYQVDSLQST

For the molecule `CCn1cc(C2=NCC(C)O2)c2ccccc21` (stereo unspecified), in test [1], the cell count was found to be 487. The inhibition was 5% (inactive) in test [1], -128% (inactive) in [3], 12.7% (inactive) in [7] and 25.5% (inactive) in test [8]. Besides, the inhibition of aggregation in test [2] was -14% (inactive). For the same molecule, the nuclei count worked out at 83.2% in test [2] and 102% in test [3]. In [4], the fluorescence slope was -0.595 (inactive). Moreover, the NADPH fluorescence slope in test [5] was -9.7e-06 (inactive). Also, the slope in test [6] was 0.00619 (inactive).
Consider `O=C(Nc1ccccc1)N(O)c1ccc(Cl)cc1`, for which the cell count in test [1] was determined as 284. Also, the inhibition is -11.4% (inactive) in [1], 44.1% (inactive) in [3], -39.6% (inactive) in test [7] and -78.3% (inactive) in test [8]. In addition, in test [2], the inhibition of aggregation is 38.9% (active). Further, the nuclei count in test [2] was determined as 90.3%; in test [3], 85.6%. Moreover, in [4], the fluorescence slope was -0.378 (inactive). The NADPH fluorescence slope in test [5] is -7.1e-05 (inactive). For the same molecule, the slope in test [6] is 0.00373 (inactive).
For `Cc1ccccc1NC(=O)CN1CCC(NC(=O)Nc2ccccc2)CC1`, the cell count in test [1] stood at 516. Also, the inhibition in test [1] is -1.9% (inactive); in test [3], -121% (inactive); in [7], 9.37% (inactive); in test [8], 9.34% (inactive). The inhibition of aggregation in test [2] was 25.9% (inactive). The nuclei count was found to be 68% in [2] and 93% in test [3]. Also, the fluorescence slope in [4] was -0.292 (inactive). Moreover, in test [5], the NADPH fluorescence slope was -4.8e-05 (inactive). In test [6], the slope was 0.00566 (inactive).
Regarding `Cc1nc2sc(C(c3cccc(F)c3)N3CCOCC3)c(O)n2n1` (stereo unspecified), the cell count in test [1] turned out to be 244. Further, the inhibition in [1] was -9% (inactive); in test [3], -18.1% (inactive); in test [7], -7.54% (inactive); in test [8] it was 99.3% (active). Besides, in [2], the inhibition of aggregation was -29% (inactive). Moreover, the nuclei count in test [2] stood at 112%; in test [3] it was 119%. Moreover, the fluorescence slope in [4] is -0.502 (inactive). The NADPH fluorescence slope in [5] was -9.8e-05 (inactive). Also, in test [6], the slope is 0.00576 (inactive).
Regarding `CCN(CC)CCCNc1oc(-c2cccc(Cl)c2)nc1C#N`, the cell count in [1] stood at 729. The inhibition was -11.9% (inactive) in test [1], -37.9% (inactive) in test [3], 8.46% (inactive) in [7] and 27.9% (inactive) in test [8]. The inhibition of aggregation in test [2] is -13.5% (inactive). For the same molecule, the nuclei count was 98.2% in test [2] and 112% in test [3]. Besides, in test [4], the fluorescence slope is -0.0368 (active). The NADPH fluorescence slope in test [5] was -1.1e-05 (inactive). Besides, the slope in test [6] was 0.00338 (inactive).
With `CCCc1ccc(S(=O)(=O)NCCc2ccncc2)cc1`, in test [1], the cell count worked out at 352. Besides, the inhibition was -15.7% (inactive) in test [1], -94.2% (inactive) in [3], -3.61% (inactive) in [7] and -11.2% (inactive) in [8]. The inhibition of aggregation in test [2] was -25.5% (inactive). The figures for the nuclei count in [2] and in [3] were 109% and 121%, respectively. Further, the fluorescence slope in [4] is -0.585 (inactive). Further, the NADPH fluorescence slope in test [5] is -2.4e-05 (inactive). The slope in test [6] is 0.00524 (inactive).
As to `COc1ccc(-c2nc3n(n2)C(=O)CC(c2ccco2)S3)cc1` (stereo unspecified), the cell count in [1] was 666. In addition, the inhibition is -10.3% (inactive) in [1], -11.5% (inactive) in test [10] and -9.22% (inactive) in test [13]. This molecule displayed a nuclei count in test [3] of 135%. In addition, the z-score in [9] (setting [14]) was -1.15; in test [9] (setting [15]) it was -1.31; in test [9] (setting [16]), -2.71. Also, the fluorescence slope in test [4] is -0.466 (inactive); in test [11] it was 0.00655 (inactive). Also, in [5], the NADPH fluorescence slope is -5.1e-05 (inactive). The molecule was called inactive in [12].
In the case of `O=C(CSc1nc2ccccc2s1)Nn1cnnc1`, the cell count in test [1] was 461. In addition, the values for the inhibition in test [1], in [10] and in test [13] were -6.2% (inactive), 6.04% (inactive) and 17.1% (inactive), respectively. The same molecule gave a nuclei count in [3] of 166%. Also, the z-score in [9] (setting [14]) is -0.815; in test [9] (setting [15]), -1.79; in test [9] (setting [16]), 0.477. Further, the fluorescence slope in test [4] is -0.439 (inactive); in test [11], 0.00557 (inactive). The NADPH fluorescence slope in test [5] is -7.8e-05 (inactive). Also, the call in test [12] was inactive.
For `CCCOc1ccc2ccccc2c1/C=N/n1cnnc1`, the cell count in test [1] was found to be 209. Further, the inhibition in test [1] is 4.6% (inactive); in [3], -4.9% (inactive); in [7], 7.93% (inactive); in test [8], 3.78% (inactive). In addition, the inhibition of aggregation in test [2] was -0.3% (inactive). In addition, the nuclei count in test [2] is 89.4%; in test [3], 89.2%. Besides, the fluorescence slope in test [4] was -0.31 (inactive). Besides, in test [5], the NADPH fluorescence slope is -1.6e-05 (inactive). Besides, the slope in [6] is 0.008 (inactive).
Consider `CCOc1ccc(-c2nnc(SCC(=O)N3CCN(c4ccccc4)CC3)o2)cc1`, for which the cell count in [1] stood at 672. The inhibition in [1] was -8.6% (inactive); in test [3], -59.7% (inactive); in test [7] it was 2.37% (inactive); in test [8], 14.8% (inactive). Besides, the inhibition of aggregation in test [2] was 8.1% (inactive). Besides, the nuclei count in test [2] turned out to be 101%; in test [3], 109%. The fluorescence slope in test [4] is -0.559 (inactive). In addition, the NADPH fluorescence slope in test [5] is 2.1e-05 (inactive). In [6], the slope is 0.0058 (inactive).
`COc1ccc(S(=O)(=O)N2CCN(c3ccc(C)cc3C)CC2)cc1OC`: the cell count in test [1] came out at 772. Moreover, the inhibition in test [1] was -0.6% (inactive); in test [3], -19.1% (inactive); in test [7], 4.37% (inactive); in test [8], 13.8% (inactive). The inhibition of aggregation in [2] is -17.1% (inactive). Besides, the nuclei count in [2] was 114%; in test [3], 123%. For the same molecule, in test [4], the fluorescence slope is -0.544 (inactive). The NADPH fluorescence slope in test [5] is -3.9e-05 (inactive). The slope in test [6] is 0.0076 (inactive).
As to `Cc1ccc(NC(=O)c2cc(N3CCOCC3)nc3ccccc23)cc1`, the cell count in [1] was 674. Further, the figures for the inhibition in [1], in test [10] and in [13] were -10.2% (inactive), -16.8% (inactive) and 19% (inactive), respectively. The same molecule came in with a nuclei count in test [3] of 174%. The z-score in [9] (setting [14]) came to 0.315; in test [9] (setting [15]), 1.28; in [9] (setting [16]), 0.543. In addition, the fluorescence slope is -0.393 (inactive) in test [4] and 0.00495 (inactive) in [11]. The NADPH fluorescence slope in test [5] is -2.7e-05 (inactive). Besides, the molecule was called inactive in [12].
On to `Cc1ccc(-n2cnnn2)c2cccnc12`, for which the cell count in test [1] is 658. Besides, the inhibition in test [1] is -9.3% (inactive); in test [3], -17% (inactive); in test [7] it was 5.45% (inactive); in test [8], 27.7% (inactive). The inhibition of aggregation in [2] is -7% (inactive). Besides, the nuclei count in [2] worked out at 104%; in test [3], 102%. In addition, in test [4], the fluorescence slope was -0.402 (inactive). Also, the NADPH fluorescence slope in test [5] is -1.4e-05 (inactive). Also, the slope in test [6] was 0.00333 (inactive).
